Measured values reported in PubChem BioAssay AID1159580 (chemical genetic matrix, 2015).
Where “and” joins values, the source holds several entries; their conditions need not be identical. Equal entries are not always repeated. About 2,000 (36%) of roughly 5,500 compounds were called active. Inconclusive results (about 18%) are left out. Cut-off read from the data, not from the text of the source: active = normalized growth mostly below about 0.91 (no sharp cut-off); inconclusive = no clear call, values can overlap the other calls; inactive = mostly above about 0.92. The list shows a part of the results.

Experiment: chemical genetic growth profiling, strain panel (AID 1159580);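 note: tested at 20 µM; growth read once vehicle control cultures reached saturation at 30 °C; 1 = growth at the plate median or of vehicle wells; lower values mean less growth of the strain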
Settings: growth OD

Measured: normalized growth

CN(C)CCN(Cc1cccs1)c1ccccn1
active: S. cerevisiae deletion strains, locus YJR066W, strain TOR1, active compounds read low 0.82
inactive: S. cerevisiae deletion strains, locus YJR075W, strain HOC1, active compounds read low 0.98 and 1.01 | S. cerevisiae deletion strains, locus YKL009W, strain mrt4, active compounds read low 1.02 | S. cerevisiae deletion strains, locus YKL068W, active compounds read low 1.01 | S. cerevisiae deletion strains, locus YKL085W, strain MDH1 (second series), active compounds read low 0.997 | S. cerevisiae deletion strains, locus YKL085W, strain MDH1, active compounds read low 0.997 | S. cerevisiae deletion strains, locus YKL160W, strain elf1, active compounds read low 1.01 | S. cerevisiae deletion strains, locus YKL190W, strain CNB1, active compounds read low 0.985 | S. cerevisiae deletion strains, locus YKR001C, strain vps1, active compounds read low 0.986 | S. cerevisiae deletion strains, locus YKR026C, strain gcn3, active compounds read low 1.01 | S. cerevisiae deletion strains, locus YKR091W, strain srl3, active compounds read low 1 | S. cerevisiae deletion strains, locus YLL001W, strain dnm1, active compounds read low 1.01 | S. cerevisiae deletion strains, locus YLL026W, active compounds read low 1 | S. cerevisiae deletion strains, locus YLL041C, strain sdh2, active compounds read low 1.01 | S. cerevisiae deletion strains, locus YLR027C, strain aat2, active compounds read low 1.01 | S. cerevisiae deletion strains, locus YLR039C, strain RIC1, active compounds read low 1.03 | S. cerevisiae deletion strains, locus YLR058C, strain SHM2, active compounds read low 1.02 | S. cerevisiae deletion strains, locus YLR102C, strain apc9, active compounds read low 1.01 | S. cerevisiae deletion strains, locus YLR113W, strain HOG1, active compounds read low 0.995 | S. cerevisiae deletion strains, locus YLR221C, strain rsa3, active compounds read low 1.01 | S. cerevisiae deletion strains, locus YLR258W, strain gsy2, active compounds read low 1.01 | S. cerevisiae deletion strains, locus YLR262C, strain YPT6 (second series), active compounds read low 1.01 | S. cerevisiae deletion strains, locus YLR262C, strain YPT6, active compounds read low 1.11 | S. cerevisiae deletion strains, locus YLR268W, strain sec22, active compounds read low 1.01 | S. cerevisiae deletion strains, locus YLR320W, strain mms22, active compounds read low 1.04 | S. cerevisiae deletion strains, locus YLR330W, strain CHS5, active compounds read low 1 | S. cerevisiae deletion strains, locus YLR342W, strain FKS1 (second series), active compounds read low 1.04 | S. cerevisiae deletion strains, locus YLR342W, strain FKS1, active compounds read low 1.01 | S. cerevisiae deletion strains, locus YLR357W, strain rsc2, active compounds read low 1.03 | S. cerevisiae deletion strains, locus YLR370C, strain arc18, active compounds read low 1.02 | S. cerevisiae deletion strains, locus YLR371W, strain rom2, active compounds read low 1.01 | S. cerevisiae deletion strains, locus YLR384C, strain iki3, active compounds read low 1.01 | S. cerevisiae deletion strains, locus YLR418C, strain cdc73, active compounds read low 1.02 | S. cerevisiae deletion strains, locus YML016C, strain PPZ1, active compounds read low 1.01 | S. cerevisiae deletion strains, locus YML032C, strain rad52, active compounds read low 0.988 | S. cerevisiae deletion strains, locus YML120C, strain ndi1, active compounds read low 1.01 | S. cerevisiae deletion strains, locus YML124C, strain tub3, active compounds read low 1.01 | S. cerevisiae deletion strains, locus YMR058W, strain fet3, active compounds read low 1.01 | S. cerevisiae deletion strains, locus YMR078C, strain ctf18, active compounds read low 1.02 | S. cerevisiae deletion strains, locus YMR125W, strain sto1, active compounds read low 1.01 | S. cerevisiae deletion strains, locus YMR129W, active compounds read low 1.01 | S. cerevisiae deletion strains, locus YMR205C, strain PFK2, active compounds read low 1.02 | S. cerevisiae deletion strains, locus YMR223W, strain ubp8, active compounds read low 1.05 | S. cerevisiae deletion strains, locus YMR231W, strain pep5, active compounds read low 1.01 | S. cerevisiae deletion strains, locus YMR307W, strain GAS1, active compounds read low 1.02 | S. cerevisiae deletion strains, locus YNL067W, strain RPL9B, active compounds read low 0.997 | S. cerevisiae deletion strains, locus YNL071W, strain lat1, active compounds read low 1 | S. cerevisiae deletion strains, locus YNL128W, strain TEP1, active compounds read low 1.02 | S. cerevisiae deletion strains, locus YNL153C, strain GIM3, active compounds read low 0.989 and 1.02 | S. cerevisiae deletion strains, locus YNL175C, strain NOP13, active compounds read low 1.02 | S. cerevisiae deletion strains, locus YNL183C, strain NPR1, active compounds read low 0.886 | S. cerevisiae deletion strains, locus YNL197C, strain WHI3, active compounds read low 0.992 | S. cerevisiae deletion strains, locus YNL209W, strain ssb2, active compounds read low 1 | S. cerevisiae deletion strains, locus YNL224C, strain SQS1, active compounds read low 1.01 | S. cerevisiae deletion strains, locus YNL233W, strain BNI4, active compounds read low 0.986 | S. cerevisiae deletion strains, locus YNL248C, strain rpa49, active compounds read low 1.02 | S. cerevisiae deletion strains, locus YNL250W, strain rad50, active compounds read low 1.02 | S. cerevisiae deletion strains, locus YNL271C, strain bni1, active compounds read low 1.01 | S. cerevisiae deletion strains, locus YNL298W, strain CLA4, active compounds read low 1.01 | S. cerevisiae deletion strains, locus YNL307C, strain MCK1, active compounds read low 1.02 | S. cerevisiae deletion strains, locus YNL322C, strain KRE1 (second series), active compounds read low 1.01 | S. cerevisiae deletion strains, locus YNL322C, strain KRE1, active compounds read low 0.991 | S. cerevisiae deletion strains, locus YNR049C, strain mso1, active compounds read low 1.02 | S. cerevisiae deletion strains, locus YNR052C, strain pop2, active compounds read low 1.01 | S. cerevisiae deletion strains, locus YOL006C, strain TOP1, active compounds read low 0.902 | S. cerevisiae deletion strains, locus YOL012C, strain htz1 0.737 | S. cerevisiae deletion strains, locus YOL147C, strain pex11, active compounds read low 1.02 | S. cerevisiae deletion strains, locus YOR001W, strain rrp6, active compounds read low 1 | S. cerevisiae deletion strains, locus YOR061W, strain CKA2, active compounds read low 1.01 | S. cerevisiae deletion strains, locus YOR069W, strain VPS5, active compounds read low 1.01 | S. cerevisiae deletion strains, locus YOR070C, strain gyp1, active compounds read low 1.01 | S. cerevisiae deletion strains, locus YOR080W, strain dia2, active compounds read low 1 | S. cerevisiae deletion strains, locus YOR083W, strain WHI5 (second series), active compounds read low 1.01 | S. cerevisiae deletion strains, locus YOR083W, strain WHI5, active compounds read low 1.01 | S. cerevisiae deletion strains, locus YOR106W, strain vam3, active compounds read low 0.998 | S. cerevisiae deletion strains, locus YOR136W, strain idh2, active compounds read low 1.01 | S. cerevisiae deletion strains, locus YOR144C, strain elg1, active compounds read low 1.01 | S. cerevisiae deletion strains, locus YOR184W, strain ser1, active compounds read low 1.01 | S. cerevisiae deletion strains, locus YOR231W, strain MKK1, active compounds read low 0.88 | S. cerevisiae deletion strains, locus YOR265W, strain rbl2, active compounds read low 1.01 | S. cerevisiae deletion strains, locus YOR270C, strain vph1, active compounds read low 1 | S. cerevisiae deletion strains, locus YOR290C, strain snf2, active compounds read low 1.01 | S. cerevisiae deletion strains, locus YOR316C, strain cot1, active compounds read low 1.01 | S. cerevisiae deletion strains, locus YPL051W, strain arl3, active compounds read low 1.01 | S. cerevisiae deletion strains, locus YPL055C, strain LGE1, active compounds read low 0.929 | S. cerevisiae deletion strains, locus YPL078C, strain atp4, active compounds read low 1 | S. cerevisiae deletion strains, locus YPL106C, strain sse1, active compounds read low 1 | S. cerevisiae deletion strains, locus YPL240C, strain hsp82, active compounds read low 1.01 | S. cerevisiae deletion strains, locus YPL256C, strain CLN2, active compounds read low 0.98 | S. cerevisiae deletion strains, locus YPR119W, strain clb2, active compounds read low 1.01 | S. cerevisiae deletion strains, locus YPR141C, strain kar3, active compounds read low 1 | S. cerevisiae deletion strains, locus YPR163C, strain tif3, active compounds read low 1.01 | S. cerevisiae deletion strains, locus YPR167C, strain met16, active compounds read low 1.01 | S. cerevisiae deletion strains, strain wtn01, active compounds read low 1.01 | S. cerevisiae strains, strain wild type, active compounds read low 1
